Pf growth 48h: Primary qHTS for delayed death inhibitors of the malarial parasite plastid, 48 hour incubation; P. falciparum luciferase growth in erythrocytes, 48 h; Potency, µM (titrated, usually from 28.7 µM), inactives show at the top dose activity change, negative = inhibition, usual class: inhibitors; hit rate 5.9% among 310,000; AID 504832, 2011; also: % is scaled to controls: 0 for no effect and ±100 for the full control effect
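Growth was read as firefly luciferase luminescence after a 48 h, 37 C, 5% CO2 exposure of compounds to reporter-bearing P. falciparum cultures (0.1% parasitemia, 2% hematocrit final) in Albumax-supplemented RPMI 1640.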
Pf growth 96h: Primary qHTS for delayed death inhibitors of the malarial parasite plastid, 96 hour incubation; P. falciparum luciferase reporter growth, 96 h; Potency, µM (highest dose often 28.7 µM), for inactives: at the top dose activity change, negative = inhibition, most hits filed as inhibitors; hit rate 6.9% among 320,000; also: % is scaled to controls: 0 for no effect and ±100 for the full control effect
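Two-generation exposure (96 h) targets delayed-death phenotype. Reporter parasites carrying integrated firefly luciferase, in red cells at 2% hematocrit and 0.05% parasitemia final, kept at 37 C, 5% CO2; luminescence loss indicates inhibition.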
SARS PLpro yeast: qHTS of Yeast-based Assay for SARS-CoV PLP; S. cerevisiae expressing SARS-CoV PLpro, growth rescue; Potency, µM (highest dose often 32.9 µM), for the others: at the highest dose activity, positive = growth rescue, hits mostly activators; hit rate 0.19% among 330,000; AID 485353, 2010; calls by dose curve; also: 0% is about no effect; nearly all actives have a fitted effect of over 55% in size
AMA1-RON2 inh: qHTS for Inhibitors of AMA1-RON; Towards Development of Antimalarial Drug Lead: Primary Screen | AID 720542, 2013 | hit rate 0.2% among 360,000 | AlphaScreen AMA1-biotinylated RON2 peptide binding | Potency, µM (top dose mostly 58.2 µM), for inactives: top-dose activity change, negative = inhibition, actives largely listed as inhibitors;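 also: 0% = vehicle wells and -100% = peptide control; nearly all actives have a fitted effect of over 45% in size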
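AMA1 (3D7) with his tag at 25 nM final met compounds first, then biotinylated RON2 peptide at 25 nM; detection used donor plus acceptor beads, 10 µg/mL apiece, read by AlphaScreen after 30 min at room temperature.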
Starred values were filed as active, the others as inactive; ? = inconclusive; . = not tested or not shown; [ ] = dose if it differs, or a comment. Sampled rows, rich in hits. Any-hit rate of the full collection: about 9.4%. Unless noted, calls follow the shape of the dose curve; as a rule, active = well fitted curve in the direction sought with a large enough effect; inconclusive = small, poorly fitted or top-dose-only effect, or another doubt; inactive = no such curve, though single readings can be large; an effect the other way counts as inactive or inconclusive. Potency is read from the fitted curve at half-maximal effect.

SMILES	Pf growth 48h	Pf growth 96h	SARS PLpro yeast	AMA1-RON2 inh
CCCCCCCn1c(NC(=O)CC)nc2ccccc21	1.9µM*	0.93µM*	1%	83%
COc1cc(OC)cc(C(=O)Oc2c(CN3CCOCC3)cc(Cl)c3cccnc23)c1	1.5µM*	0.93µM*	3%	47%
O=c1c(-c2ccc(Cl)cc2)coc2c(CN3CCOCC3)c(O)ccc12	8.3µM*	10µM*	-2%	3%
COc1cc2c3nnc(-c4ccc(F)cc4)c-3cn(Cc3ccccc3F)c2cc1OC	0.37µM*	0.74µM*	2%	-7%
Cc1cc(C)cc(OCC(=O)NC2CCCc3ccccc32)c1 (configuration not stated)	?	8.3µM*	.	-8%
COc1cc(/C=C/C(=O)OCC(=O)NC(=O)NC23CC4CC(CC(C4)C2)C3)ccc1OCC#N	15µM*	?	-1%	-3%
COc1cccc(C(=O)N/N=C(\C)c2ccc(NC(=O)Cc3ccccc3)cc2)c1OC	?	?	1%	1%
Cc1ccc2c(CN3CCN(S(=O)(=O)/C=C/c4ccccc4)CC3)cc(=O)oc2c1	?	9.3µM*	17%	-2%[11.6 µM]
CC(=O)NC(c1ccccc1)c1cc(Cl)c2cccnc2c1O (configuration not stated)	0.83µM*	?	?	0%
O=C(Oc1ccccc1C(=O)Oc1ccccc1)c1ccco1	.	-3%	0%	38%
CCOc1ccc(N(C)Cc2cc(=O)oc3ccc(OCC)cc23)cc1	-29%	13%	-5%	25µM*
C[C@H](NC(=O)c1nc[nH]c1C(=O)N[C@@H](CCCCNC(=O)OC(C)(C)C)C(=O)OC(C)(C)C)C(=O)OCc1ccccc1	?	17%	11%	141%
COc1ccc(-c2nnn(CC(=O)OC3CCCCC3)n2)cc1OC	25%	.	-2%	0%
COc1ccc2oc(=O)c(NC(=O)C3CCCCC3)cc2c1	72%	13µM*	6%	-4%
CNc1cc(-n2nc(C)cc2-c2ccccc2)ncn1	.	-12%	-2%	?
CCN(CC)CCCNC(=O)c1cc(-c2ccc(Cl)cc2)on1	?	1%	-2%	0%
CCCCNc1ncnc2c1cnn2-c1ccccc1	117%	12µM*	-8%	0%
O=C(CCn1nnc(-c2cccs2)n1)N1CCc2ccccc2C1	15%	.	-8%	6%
CCOC(=O)/C=C1\CN(CCC(C)C)S(=O)(=O)c2ccccc21	?	15µM*	-4%	9%
Cc1ccc(-c2c[n+](CC(=O)Nc3nc(-c4ccccc4)cs3)c3n2CCC3)cc1	?	?	3%	0%
Cc1onc(-c2c(F)cccc2Cl)c1C(=O)OCC(=O)NC(c1ccccc1)c1ccccc1	12µM*	.	-1%	-1%
COC(=O)c1ccc(NN=Nc2ccc(C)cc2)cc1	-31%	3%	3%	0%
CCCCOc1ccc(C(=O)Nc2ccc(N3CCN(C(=O)C(C)C)CC3)cc2)cc1	9.3µM*	.	-8%	-22%
CCC(C)NC(=O)c1cn(CC)c2cc(N3CCN(C)CC3)c(F)cc2c1=O (configuration not stated)	?	-22%	1%	-11%
O=C(CNC1=NCCC1)c1ccc2c(c1)OCCO2	6.6µM*	?	-2%	11%
SMILES	Pf growth 48h	Pf growth 96h	SARS PLpro yeast	AMA1-RON2 inh
Nc1cc(=O)n(Cc2ccccc2)c(=O)n1-c1ccc(Cl)cc1	10µM*	?	-1%	2%
CCN(CC)CCC(=O)Nc1cccc2c1C(=O)c1ccccc1C2=O	-86%	10µM*	-3%	-20%
CCN1CCC(NC(=O)Nc2cc(Cl)ccc2OC)CC1	26%[5.75 µM]	496%	0%	17%
CN(Cc1ccc(F)cc1)C(=O)c1cc(COc2ccc(F)cc2F)on1	-32%	?	-1%	4%
O=C(C1CCCN1S(=O)(=O)c1cccc2cccnc12)N1CCc2ccccc2C1 (configuration not stated)	.	-4%	-4%	-1%
COc1ccc(C2c3ccc(O)cc3Oc3ncn4nc(-c5cccnc5)nc4c32)cc1OC (configuration not stated)	5.2µM*	4.1µM*	1%	61%
O=C(OCC(=O)N1CCN(c2ccccc2)CC1)c1cc(Cl)ccc1[N+](=O)[O-]	-26%	12µM*	-5%	?
CCN1CCc2c(sc(NC(=O)c3ccc(S(=O)(=O)N(CC)c4ccccc4)cc3)c2C(N)=O)C1	?	13µM*	-1%	-11%
CC1ON=C(c2ccc(F)cc2)NC1=O (configuration not stated)	.	.	.	5%
O=C(c1cnc(N2CCN(c3ccccn3)CC2)c2ccccc12)N1CCN(c2cccc(Cl)c2)CC1	9.3µM*	-18%	-11%	-22%
Cc1cccc(Nc2ncnc3c2cnn3Cc2ccccc2)c1	?	?	-1%	-10%
Cc1ccc(C2N(c3ccc(Cl)cc3)C(=O)N3CCCN23)cc1 (configuration not stated)	?	?	-1%	-19%
CCC(Cc1ccccc1)NS(=O)(=O)c1ccc2c(c1)NC(=O)C(C)S2 (configuration not stated)	-32%	15µM*	5%	2%
COc1ccc(N2CCN(C(=O)C(=O)c3cn(CC(=O)N4CCOCC4)c4ccccc34)CC2)cc1	10%	0%	1%	-3%
CC(C)c1nccn1S(=O)(=O)c1cccc([N+](=O)[O-])c1	9%	39%	-10%	2%
CCn1c(N2CCN(Cc3ccc([N+](=O)[O-])cc3)CC2)nc2ccccc21	?	13µM*	1%	2%
COc1ccc(C(CCN2CCN(c3ccccc3)CC2)c2c(O)cc(OC)cc2OC)cc1 (configuration not stated)	1µM*	0.47µM*	2%	?
Cc1cc(C(=O)N/N=C/c2ccc(C)s2)n[nH]1	93%	?	0%	12%
O=C(CC1C(=O)NCCN1Cc1ccccn1)NCCc1ccccc1F (configuration not stated)	4.7µM*	?	1%	0%
CC1CCN(Cc2c(C(=O)N/N=C/c3ccc(C(C)C)cc3)nnn2-c2nonc2N)CC1	?	1.7µM*	-1%	16%
COC(=O)c1ccc(CSc2ccc3nnc(-c4ccc(F)cc4)n3n2)o1	?	?	1%	-2%
CCOC(=O)c1c(C)[nH]c(C2=NNC(=Nc3ccccc3)SC2)c1C	3.3µM*	3.7µM*	-49%	19%
Brc1ccc(CSc2ccc3nnc(-c4cccnc4)n3n2)cc1	?	?	-9%	-5%
COc1cc([N+](=O)[O-])ccc1N	11%	9.3µM*	15%	-13%
CC(=O)NC(c1ccc(C)cc1)c1cc([N+](=O)[O-])c2cccnc2c1O (configuration not stated)	?	?	6%	-33%
CCCc1cc(=O)[nH]c(NCCc2ccccc2)n1	?	13µM*	24%	-8%
COc1ccc(C(C(=O)NC(C)(C)C)N(Cc2ccc(C)cc2)C(=O)CCC(=O)Nc2cc(C)on2)cc1 (configuration not stated)	9.3µM*	14%	0%	?
Cc1nnc(SCC(=O)Nc2ccc(-c3nc4ccccc4s3)cc2)s1	99%	?	0%	-2%[2.32 µM]

Screens: PubChem BioAssay, National Center for Advancing Translational Sciences (NCATS)
